The source of these data is paper PMC5540273 (PLoS ONE, 2017).

Conditions in all cases: concentration: 1 μM, replicates: in singlicate; n = 1
Assay [1] relates to VRK2.
Assay [2] relates to WEE1.
Assay [3] deals with WEE2.
Assay [4] has as its system WNK1.
In assay [5] the test system is WNK2.
Assay [6] relates to WNK3.
The test system of assay [7] is WNK4.
For assay [8], the system named is T1, YANK1.
T1 construct: gene STK32A

Assay [9] concerns T2, YANK2.
T2 construct: gene STK32B

Assay [10] relates to T3, YANK3.
T3 construct: gene STK32C

Assay [11] deals with T4, YES.
T4 construct: gene YES1

Assay [12] has as its system T5, YSK1.
T5 construct: gene STK25

Assay [13] concerns T6, YSK4.
T6 construct: gene MAP3K19

Assay [14] deals with ZAK.
The subject of assay [15] is ZAP70.
The subject of assay [16] is T7, p38-alpha.
T7 construct: gene MAPK14

Assay [17] concerns T8, p38-beta.
T8 construct: gene MAPK11

In assay [18] the test system is p38-delta.
The subject of assay [19] is T9, p38-gamma.
T9 construct: gene MAPK12
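Note: KINOMEscan kinase panel screen.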

Turning to `COc1cc2nccc(Nc3ccc(NC(=O)c4ccc(C)cc4)c(O)c3)c2cc1OC.Cl` [GW440132], the “%Inh” value in assay [1] is reported as 0%; in assay [2] it was 2%; in assay [3], 11%; in assay [4], 7%; in assay [5], 14%; in [6] it was 14%. Also, the “%Inh” value in assay [7] is reported as 0%; in [8], 11%; in assay [9], 0%; in assay [10], 16%; in assay [11], 17%; in assay [12] it was 20%. In addition, the “%Inh” value in [13] stood at 9%; in assay [14] it was 23%; in [15] it was 0%; in assay [16] it was 0%; in [17] it was 0%; in [18] it was 23%. For the same molecule, in [19], the “%Inh” value amounted to 0%.
Take `Cn1ccc2ncnc(Oc3ccc(Nc4nc5ccccc5[nH]4)cc3)c21`: the “%Inh” value in assay [1] was 0%; in assay [2] it was 0%; in [3] it was 19%; in assay [4], 0%; in assay [5], 0%; in assay [6], 0%. The “%Inh” value in [7] worked out at 0%; in assay [8], 0%; in assay [9], 0%; in [10], 2%; in assay [11], 0%; in [12], 0%. The “%Inh” value in assay [13] was determined as 14%; in assay [14], 0%; in assay [15], 0%; in assay [16], 5%; in [17], 0%; in assay [18] it was 16%. Besides, the “%Inh” value in assay [19] turned out to be 0%.
Take `COc1cccc(-c2cc(-c3c[nH]nc3-c3ccccn3)ccn2)c1` [GW680338]: the “%Inh” value in [1] is listed as 24%; in assay [2] it was 19%; in assay [3], 4%; in [4] it was 0%; in assay [5] it was 17%; in assay [6], 26%. The “%Inh” value in assay [7] was determined as 25%; in assay [8] it was 2%; in [9], 0%; in assay [10] it was 0%; in [11] it was 0%; in assay [12], 0%. For the same molecule, the “%Inh” value in [13] was found to be 0%; in [14] it was 0%; in assay [15] it was 10%; in assay [16], 27%; in [17], 7%; in assay [18] it was 20%. Besides, the “%Inh” value in assay [19] came out at 0%.
`CC1=C(C(=O)Nc2cc3cn[nH]c3cc2F)C(c2ccc(C(F)(F)F)cc2)CC(=O)N1` (centres unmarked) [GSK429286]: the “%Inh” value worked out at 0% in [1]; 12% in assay [2]; 20% in assay [3]; 20% in assay [4]; 61% in [5]; 3% in [6]. Besides, the “%Inh” value came out at 0% in assay [7]; 8% in assay [8]; 0% in assay [9]; 24% in [10]; 17% in assay [11]; 0% in assay [12]. The “%Inh” value in assay [13] is 9%; in assay [14], 9%; in assay [15] it was 0%; in assay [16], 0%; in [17], 0%; in [18], 21%. Also, the “%Inh” value in [19] worked out at 0%.
With `COc1ccc(Nc2nccc(-c3cccc(NC(=O)c4cc5cc(F)ccc5[nH]4)c3)n2)cc1` [GSK1229782], the “%Inh” value turned out to be 27% in assay [1]; 33% in assay [2]; 16% in assay [3]; 11% in [4]; 12% in assay [5]; 31% in assay [6]. The “%Inh” value came to 59% in assay [7]; 3% in assay [8]; 0% in assay [9]; 30% in [10]; 29% in assay [11]; 31% in assay [12]. Further, the “%Inh” value in assay [13] stood at 79%; in [14], 22%; in [15], 0%; in [16], 27%; in [17] it was 0%; in assay [18] it was 45%. In assay [19], the “%Inh” value is 48%.
Regarding `Cc1ccc(C(=O)Nc2ccc(Nc3ccnc4cc(-c5ccccn5)ccc34)cc2O)cc1.Cl` [GW440146], the “%Inh” value in assay [1] was determined as 0%; in assay [2] it was 39%; in assay [3], 0%; in assay [4], 10%; in assay [5], 8%; in [6], 36%. Besides, the “%Inh” value in assay [7] was 39%; in assay [8], 0%; in assay [9], 14%; in assay [10] it was 30%; in assay [11], 42%; in assay [12], 0%. Moreover, the “%Inh” value in assay [13] amounted to 14%; in assay [14] it was 48%; in [15], 9%; in assay [16], 0%; in assay [17], 0%; in assay [18] it was 42%. Moreover, the “%Inh” value in [19] is recorded as 11%.
With `Cc1c(Cn2ccn3c(=O)cc(N4CCOCC4)nc23)cccc1C(F)(F)F` [GSK2289044], the “%Inh” value in [1] came to 0%; in [2] it was 0%; in assay [3], 0%; in [4] it was 0%; in [5], 0%; in [6], 14%. In addition, the “%Inh” value is on record as 0% in assay [7]; 9% in [8]; 1% in [9]; 31% in assay [10]; 3% in assay [11]; 0% in assay [12]. For the same molecule, the “%Inh” value in assay [13] was 43%; in assay [14] it was 8%; in assay [15], 0%; in [16], 0%; in [17], 0%; in [18], 12%. Besides, the “%Inh” value in [19] is recorded as 12%.
For the molecule `O=c1cc(N2CCOCC2)nc2n(Cc3cccc(Cl)c3Cl)ccn12` [GSK2286295], the “%Inh” value in assay [1] amounted to 0%; in assay [2], 3%; in assay [3] it was 0%; in assay [4], 0%; in [5], 0%; in [6], 0%. In addition, the “%Inh” value in [7] is 0%; in assay [8] it was 16%; in [9] it was 2%; in assay [10], 0%; in assay [11] it was 14%; in [12] it was 8%. For the same molecule, the “%Inh” value was found to be 23% in assay [13]; 6% in [14]; 0% in assay [15]; 0% in assay [16]; 0% in assay [17]; 40% in assay [18]. Also, the “%Inh” value in assay [19] is listed as 27%.
Turning to `O=C(Nc1ccc2c(c1)OCO2)NC1CCN(c2ccnc(Nc3ccc(F)cc3)n2)C1` (centres unmarked) [GSK1379724], the “%Inh” value in [1] stood at 0%; in assay [2] it was 11%; in assay [3], 4%; in assay [4], 8%; in assay [5], 3%; in assay [6], 31%. The “%Inh” value in [7] is 11%; in assay [8], 9%; in assay [9] it was 0%; in assay [10], 5%; in assay [11] it was 0%; in assay [12], 0%. Besides, the “%Inh” value in assay [13] was found to be 39%; in [14] it was 28%; in assay [15], 0%; in assay [16], 0%; in [17] it was 0%; in assay [18] it was 37%. In assay [19], the “%Inh” value stood at 0%.
Regarding `Cn1cncc1-c1ccc2ncnc(Nc3ccc(OCc4ccccc4)cc3)c2c1` [GW320571], the “%Inh” value in assay [1] came to 0%; in assay [2], 16%; in assay [3], 14%; in assay [4], 1%; in assay [5] it was 15%; in assay [6], 3%. In addition, the “%Inh” value in assay [7] was 0%; in [8] it was 94.2%; in [9], 16%; in [10], 7%; in assay [11] it was 26%; in [12] it was 0%. The “%Inh” value in assay [13] amounted to 1%; in assay [14] it was 17%; in assay [15] it was 0%; in assay [16], 0%; in assay [17] it was 2%; in assay [18] it was 21%. Further, the “%Inh” value in assay [19] was determined as 0%.
On to `Cc1ccc(-c2cc(-c3c[nH]nc3-c3ccccn3)ccn2)cc1` [GW684088], for which the “%Inh” value in assay [1] amounted to 45%; in [2], 1%; in assay [3] it was 0%; in assay [4], 6%; in [5] it was 19%; in assay [6], 53%. The “%Inh” value in [7] stood at 89%; in assay [8] it was 0%; in assay [9] it was 0%; in assay [10], 0%; in assay [11], 17%; in assay [12] it was 10%. Further, the “%Inh” value in assay [13] turned out to be 2%; in assay [14] it was 0%; in [15], 10%; in [16], 56%; in assay [17], 0%; in [18], 25%. Further, the “%Inh” value in assay [19] was 11%.
